Results: paper PMC7862700, “An all-to-all approach to the identification of sequence-specific readers for epigenetic DNA modifications on cytosine”

Legend:
Experiment in all cases: DAPPL (digital affinity profiling via proximity ligation, sequencing); 10 mM Tris-HCl pH 7.5, 50 mM NaCl, 1 mM DTT, 4% glycerol, room temperature, 30 min; GST-TFs on glutathione beads, 16-mer random dsDNA library, 0.1% formaldehyde crosslink after washing; high values mean tight binding
Details in all cases: protein: recombinant; tags: N-terminal GST; dsDNA, one strand shown
FLI1 = target: T1, FLI1 (Homo sapiens, UniProt Q01543 1-452)
T1 sequence: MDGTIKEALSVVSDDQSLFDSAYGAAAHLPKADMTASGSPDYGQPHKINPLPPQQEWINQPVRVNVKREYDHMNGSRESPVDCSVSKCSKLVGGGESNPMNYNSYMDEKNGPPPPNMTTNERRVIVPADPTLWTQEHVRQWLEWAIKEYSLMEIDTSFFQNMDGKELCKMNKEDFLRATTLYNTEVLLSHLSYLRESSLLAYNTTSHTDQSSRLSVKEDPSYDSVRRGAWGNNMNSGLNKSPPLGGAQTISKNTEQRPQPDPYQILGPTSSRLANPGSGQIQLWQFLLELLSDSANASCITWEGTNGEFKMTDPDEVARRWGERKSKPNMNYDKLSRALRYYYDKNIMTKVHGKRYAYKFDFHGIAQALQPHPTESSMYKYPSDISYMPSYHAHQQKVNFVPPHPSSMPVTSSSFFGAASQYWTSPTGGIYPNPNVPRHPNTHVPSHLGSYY
In short: (§1)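 Human transcription factors were made in yeast as GST fusions, captured on glutathione beads and barcoded with DNA. With a tag-only sample included, the pool was incubated with 200 nmole of a random double-stranded 16-mer DNA library in Tris/NaCl/DTT/glycerol buffer at room temperature for 30 min, then crosslinked with 0.1% formaldehyde after washing, ligated by proximity, amplified and sequenced. For binding signal, each hexamer's read frequency for a factor is divided by its frequency for the tag-only sample.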

ELK1 = target: T2, ELK1 (Homo sapiens, UniProt P19419 1-428)
T2 sequence: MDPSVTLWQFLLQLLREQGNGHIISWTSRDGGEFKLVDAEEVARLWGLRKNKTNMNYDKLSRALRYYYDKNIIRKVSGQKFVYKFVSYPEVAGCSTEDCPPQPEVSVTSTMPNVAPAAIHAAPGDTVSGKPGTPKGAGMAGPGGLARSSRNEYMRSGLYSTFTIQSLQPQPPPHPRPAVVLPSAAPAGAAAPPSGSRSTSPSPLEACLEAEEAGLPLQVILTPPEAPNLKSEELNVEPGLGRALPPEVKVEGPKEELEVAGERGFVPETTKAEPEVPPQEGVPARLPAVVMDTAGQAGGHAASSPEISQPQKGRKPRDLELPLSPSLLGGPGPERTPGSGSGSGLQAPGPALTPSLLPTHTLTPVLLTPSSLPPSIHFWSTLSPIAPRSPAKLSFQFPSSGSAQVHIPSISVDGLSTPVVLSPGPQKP
In short: as §1

GABPA = target: T3, GABPA (Homo sapiens, UniProt Q06546 1-454)
T3 sequence: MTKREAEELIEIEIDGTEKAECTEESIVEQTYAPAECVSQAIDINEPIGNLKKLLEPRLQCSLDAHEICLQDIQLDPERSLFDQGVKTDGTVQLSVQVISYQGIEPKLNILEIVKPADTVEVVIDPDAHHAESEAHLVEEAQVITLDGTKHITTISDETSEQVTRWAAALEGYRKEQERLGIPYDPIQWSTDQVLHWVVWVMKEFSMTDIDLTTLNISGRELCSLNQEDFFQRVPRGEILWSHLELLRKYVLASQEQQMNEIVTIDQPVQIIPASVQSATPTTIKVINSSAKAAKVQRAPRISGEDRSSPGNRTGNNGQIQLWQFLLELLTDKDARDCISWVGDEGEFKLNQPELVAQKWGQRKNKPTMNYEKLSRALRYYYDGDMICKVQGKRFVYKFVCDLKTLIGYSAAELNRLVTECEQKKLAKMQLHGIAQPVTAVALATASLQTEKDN
In short: as §1

ERG = target: T4, ERG (Homo sapiens, UniProt P11308 1-479)
T4 sequence: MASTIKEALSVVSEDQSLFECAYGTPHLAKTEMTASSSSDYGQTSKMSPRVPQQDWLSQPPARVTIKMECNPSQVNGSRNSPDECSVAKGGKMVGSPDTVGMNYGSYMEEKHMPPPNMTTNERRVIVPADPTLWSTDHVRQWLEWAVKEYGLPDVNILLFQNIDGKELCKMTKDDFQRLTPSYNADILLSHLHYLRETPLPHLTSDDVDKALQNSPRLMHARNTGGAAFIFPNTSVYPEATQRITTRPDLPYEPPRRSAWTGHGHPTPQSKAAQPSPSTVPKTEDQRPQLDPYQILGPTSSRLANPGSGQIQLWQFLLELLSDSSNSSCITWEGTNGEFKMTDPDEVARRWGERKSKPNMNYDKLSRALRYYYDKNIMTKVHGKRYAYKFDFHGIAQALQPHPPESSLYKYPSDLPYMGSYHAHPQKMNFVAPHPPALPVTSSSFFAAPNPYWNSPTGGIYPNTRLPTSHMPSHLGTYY
In short: as §1

ELF1 = ELF1 (Homo sapiens, UniProt P32519 1-619)
ELF1, sequence (P32519 whole entry): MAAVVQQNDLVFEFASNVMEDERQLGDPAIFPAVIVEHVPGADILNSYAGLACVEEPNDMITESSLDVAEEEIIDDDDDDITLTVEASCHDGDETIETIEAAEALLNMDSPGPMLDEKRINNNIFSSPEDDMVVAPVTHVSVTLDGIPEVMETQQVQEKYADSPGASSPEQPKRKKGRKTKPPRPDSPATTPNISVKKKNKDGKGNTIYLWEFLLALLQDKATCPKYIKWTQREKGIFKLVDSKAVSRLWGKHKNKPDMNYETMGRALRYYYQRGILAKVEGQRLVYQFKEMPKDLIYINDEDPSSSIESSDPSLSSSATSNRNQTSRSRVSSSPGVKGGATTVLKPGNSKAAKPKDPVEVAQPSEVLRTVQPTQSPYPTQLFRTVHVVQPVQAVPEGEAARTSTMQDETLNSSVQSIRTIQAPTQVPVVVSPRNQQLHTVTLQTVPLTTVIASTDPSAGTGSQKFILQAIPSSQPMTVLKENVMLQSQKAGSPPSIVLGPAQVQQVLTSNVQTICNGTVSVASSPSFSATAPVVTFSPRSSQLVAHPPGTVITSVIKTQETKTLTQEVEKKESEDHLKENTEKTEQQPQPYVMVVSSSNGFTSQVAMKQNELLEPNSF
In short: as §1

EHF = target: T5, EHF (Homo sapiens, UniProt Q9NZC4 1-300)
T5 sequence: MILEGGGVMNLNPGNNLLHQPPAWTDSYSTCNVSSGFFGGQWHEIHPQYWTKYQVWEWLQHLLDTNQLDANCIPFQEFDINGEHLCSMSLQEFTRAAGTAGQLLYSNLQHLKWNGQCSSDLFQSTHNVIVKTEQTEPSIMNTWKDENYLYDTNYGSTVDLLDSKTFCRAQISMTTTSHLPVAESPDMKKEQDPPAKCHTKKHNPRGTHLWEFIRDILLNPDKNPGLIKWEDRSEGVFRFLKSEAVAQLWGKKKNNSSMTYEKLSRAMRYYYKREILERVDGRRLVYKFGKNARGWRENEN
In short: as §1

SPI1 = SPI1 (Homo sapiens, UniProt P17947 1-270)
In short: as §1

SPIB = SPIB (Homo sapiens, UniProt Q01892 1-262)
SPIB, sequence (Q01892 whole entry): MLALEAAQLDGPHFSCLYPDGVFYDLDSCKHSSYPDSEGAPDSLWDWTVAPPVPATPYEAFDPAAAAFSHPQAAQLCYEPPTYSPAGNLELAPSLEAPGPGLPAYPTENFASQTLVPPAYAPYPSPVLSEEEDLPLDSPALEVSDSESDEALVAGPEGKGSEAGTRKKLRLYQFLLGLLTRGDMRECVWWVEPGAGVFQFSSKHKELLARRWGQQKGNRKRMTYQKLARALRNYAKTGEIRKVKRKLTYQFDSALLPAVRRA
In short: as §1

ELK3 = target: T6, ELK3 (Homo sapiens, UniProt P41970 1-407)
T6 sequence: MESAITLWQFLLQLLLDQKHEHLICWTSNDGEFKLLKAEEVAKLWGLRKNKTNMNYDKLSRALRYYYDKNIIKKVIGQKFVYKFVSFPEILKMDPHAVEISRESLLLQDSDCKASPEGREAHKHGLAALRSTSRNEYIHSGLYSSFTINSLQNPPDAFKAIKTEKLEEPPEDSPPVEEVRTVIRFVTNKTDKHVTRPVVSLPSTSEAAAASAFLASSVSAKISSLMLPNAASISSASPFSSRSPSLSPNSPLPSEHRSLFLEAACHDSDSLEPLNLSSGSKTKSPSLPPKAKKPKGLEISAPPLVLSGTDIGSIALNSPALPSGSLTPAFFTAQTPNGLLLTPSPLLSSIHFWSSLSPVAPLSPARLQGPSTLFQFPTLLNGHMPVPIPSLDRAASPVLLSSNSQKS
In short: as §1

Sequence | binding signal (FLI1) | binding signal (ELK1) | binding signal (GABPA) | binding signal (ERG) | binding signal (ELF1) | binding signal (EHF) | binding signal (SPI1) | binding signal (SPIB) | binding signal (ELK3)
TAATTA | 1.24 fold enrichment (6-mer frequency, TF over GST control) | 1.2 fold enrichment (6-mer frequency, TF over GST control) | 1.23 fold enrichment (6-mer frequency, TF over GST control) | 1.3 fold enrichment (6-mer frequency, TF over GST control) | 1.3 fold enrichment (6-mer frequency, TF over GST control) | 1.22 fold enrichment (6-mer frequency, TF over GST control) | 1.25 fold enrichment (6-mer frequency, TF over GST control) | 1.27 fold enrichment (6-mer frequency, TF over GST control) | 1.24 fold enrichment (6-mer frequency, TF over GST control)
TGTTAT | 1.37 fold enrichment (6-mer frequency, TF over GST control) | 1.27 fold enrichment (6-mer frequency, TF over GST control) | 1.36 fold enrichment (6-mer frequency, TF over GST control) | 1.41 fold enrichment (6-mer frequency, TF over GST control) | 1.29 fold enrichment (6-mer frequency, TF over GST control) | 1.35 fold enrichment (6-mer frequency, TF over GST control) | 1.38 fold enrichment (6-mer frequency, TF over GST control) | 1.31 fold enrichment (6-mer frequency, TF over GST control) | 1.24 fold enrichment (6-mer frequency, TF over GST control)
TCACAC | 1.31 fold enrichment (6-mer frequency, TF over GST control) | 1.19 fold enrichment (6-mer frequency, TF over GST control) | 1.34 fold enrichment (6-mer frequency, TF over GST control) | 1.31 fold enrichment (6-mer frequency, TF over GST control) | 1.32 fold enrichment (6-mer frequency, TF over GST control) | 1.3 fold enrichment (6-mer frequency, TF over GST control) | 1.23 fold enrichment (6-mer frequency, TF over GST control) | 1.29 fold enrichment (6-mer frequency, TF over GST control) | 1.46 fold enrichment (6-mer frequency, TF over GST control)
AACTAC | 1.42 fold enrichment (6-mer frequency, TF over GST control) | 1.42 fold enrichment (6-mer frequency, TF over GST control) | 1.49 fold enrichment (6-mer frequency, TF over GST control) | 1.5 fold enrichment (6-mer frequency, TF over GST control) | 1.45 fold enrichment (6-mer frequency, TF over GST control) | 1.43 fold enrichment (6-mer frequency, TF over GST control) | 1.47 fold enrichment (6-mer frequency, TF over GST control) | 1.47 fold enrichment (6-mer frequency, TF over GST control) | 1.48 fold enrichment (6-mer frequency, TF over GST control)
CTTGCC | 1.29 fold enrichment (6-mer frequency, TF over GST control) | 1.17 fold enrichment (6-mer frequency, TF over GST control) | 1.3 fold enrichment (6-mer frequency, TF over GST control) | 1.24 fold enrichment (6-mer frequency, TF over GST control) | 1.29 fold enrichment (6-mer frequency, TF over GST control) | 1.33 fold enrichment (6-mer frequency, TF over GST control) | 1.38 fold enrichment (6-mer frequency, TF over GST control) | 1.22 fold enrichment (6-mer frequency, TF over GST control) | 1.3 fold enrichment (6-mer frequency, TF over GST control)
TCTCAC | 1.45 fold enrichment (6-mer frequency, TF over GST control) | 1.45 fold enrichment (6-mer frequency, TF over GST control) | 1.43 fold enrichment (6-mer frequency, TF over GST control) | 1.41 fold enrichment (6-mer frequency, TF over GST control) | 1.39 fold enrichment (6-mer frequency, TF over GST control) | 1.39 fold enrichment (6-mer frequency, TF over GST control) | 1.36 fold enrichment (6-mer frequency, TF over GST control) | 1.48 fold enrichment (6-mer frequency, TF over GST control) | 1.58 fold enrichment (6-mer frequency, TF over GST control)
ACTCTT | 1.17 fold enrichment (6-mer frequency, TF over GST control) | 1.24 fold enrichment (6-mer frequency, TF over GST control) | 1.22 fold enrichment (6-mer frequency, TF over GST control) | 1.24 fold enrichment (6-mer frequency, TF over GST control) | 1.25 fold enrichment (6-mer frequency, TF over GST control) | 1.2 fold enrichment (6-mer frequency, TF over GST control) | 1.19 fold enrichment (6-mer frequency, TF over GST control) | 1.25 fold enrichment (6-mer frequency, TF over GST control) | 1.47 fold enrichment (6-mer frequency, TF over GST control)
